Screens (PubChem)
Most compounds without a hit are left out; they make up all but 10% or so of the library.
SW480 rerep – A quantitative high throughput screen for small molecules that induce DNA re-replication in SW480 colon adenocarcinoma cells; SW480 DNA re-replication, Hoechst DNA content imaging, 48 h; hit rate 1.8% among 340,000; AID 624297, 2012; Potency, µM (top dose mostly 46.1 µM), for the others: top-dose re-replication activation, actives largely listed as activators; also: % of control where 0% means no effect; nearly all actives have a fitted effect of over 55% in size
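Treated cells incubate 48 hr (37 C, 5% CO2), are stained 40 min with Hoechst, and nuclear fluorescence is enumerated; a rise in nuclei with high DNA signal marks re-replication.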
VP16 counter – VP16 counterscreen qHTS for inhibitors of ROR gamma transcriptional activity; Drosophila S2 Gal4-VP16 UAS-luciferase, luminescence, 20 h; Potency, µM (top dose mostly 53.6 µM), inactives show at the highest dose activity, negative = inhibition, actives largely listed as inhibitors; hit rate 3.5% among 310,000;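 also: Gal4-VP16 expression switched on by copper sulfate through the metallothionein promoter; % is scaled to controls: 0 for no effect and ±100 for the full control effect; nearly all actives have a fitted effect of over 50% in size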
KB-3-1 tox – qHTS assay for MDR1-selective chemotherapeutics: Primary screen using the parental adenocarcinoma cell KB-3-1. KB-3-1 viability, CellTiter-Glo ATP luminescence, 72 h. Potency, µM (highest dose often 46.1 µM), actives largely listed as cytotoxic. hit rate 1.4% among 400,000; also: % is scaled to controls: 0 for no effect and ±100 for the full control effect; nearly all actives have a fitted effect of over 60% in size
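Using CellTiter-Glo luminescence, growth of non-resistant KB-3-1 adenocarcinoma cells is assessed 72 h after pin-tool compound addition at 37 °C. Normalized responses across the concentration series yield fitted curves.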
RORg inh – qHTS for inhibitors of ROR gamma transcriptional activity; Nuclear receptor ROR-gamma (Mus musculus), P51450; Drosophila S2 Gal4-RORgamma UAS-luciferase reporter, 20 h; Potency, µM (doses to about 53.6 µM), inactives show at the highest dose activity change, negative = inhibition, most hits filed as inhibitors; hit rate 5.4% among 310,000; AID 2551, 2010; also: % is scaled to controls: 0 for no effect and ±100 for the full control effect; nearly all actives have a fitted effect of over 60% in size
Target sequence (P51450 whole entry, looked up, the tested form may be a part): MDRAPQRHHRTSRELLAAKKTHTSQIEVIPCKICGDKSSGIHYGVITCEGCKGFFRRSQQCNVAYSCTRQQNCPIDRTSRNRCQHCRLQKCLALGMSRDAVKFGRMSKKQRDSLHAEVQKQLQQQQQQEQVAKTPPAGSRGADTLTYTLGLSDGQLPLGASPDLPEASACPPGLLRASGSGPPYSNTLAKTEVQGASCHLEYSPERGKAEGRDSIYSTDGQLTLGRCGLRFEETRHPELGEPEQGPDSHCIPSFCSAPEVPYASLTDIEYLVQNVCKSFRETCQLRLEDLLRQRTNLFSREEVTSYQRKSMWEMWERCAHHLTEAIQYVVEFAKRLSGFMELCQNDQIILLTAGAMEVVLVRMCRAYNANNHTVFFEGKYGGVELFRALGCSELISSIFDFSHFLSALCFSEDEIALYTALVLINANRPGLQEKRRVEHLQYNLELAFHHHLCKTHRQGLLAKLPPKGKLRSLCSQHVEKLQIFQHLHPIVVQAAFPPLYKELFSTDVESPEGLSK
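A Gal4/UAS one-hybrid system in insect cells: metallothionein-promoter Gal4–ROR gamma fusion plus Photinus luciferase reporter. Copper sulfate 700 uM final, 20 hr ambient incubation, luminescent detection after 10 min with reagent.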
MCF10A rerep – A quantitative high throughput screen for small molecules that induce DNA re-replication in MCF 10a normal breast cells; Potency, µM (top dose mostly 46.1 µM), without a hit: top-dose activity, positive = re-replication, usual class: activators; hit rate 2.9% among 350,000; MCF 10A DNA re-replication, Hoechst nuclear intensity, 48 h; also: % of control where 0% means no effect; nearly all actives have a fitted effect of over 50% in size
KB-V1 MDR tox – qHTS assay for MDR1-selective chemotherapeutics: Primary screen using the drug-selected MDR subline cells KB-V1. KB-V1 MDR cells viability, CellTiter-Glo, 72 h. Potency, µM (top dose mostly 46.1 µM), hits mostly cytotoxic. hit rate 3.4% among 400,000. AID 1347076, 2019; also: % is scaled to controls: 0 for no effect and ±100 for the full control effect; nearly all actives have a fitted effect of over 60% in size
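KB-V1 MDR subline cells in DMEM (phenol-red free, 10% FBS) exposed to compounds in qHTS concentration series for 72 h at 37 degrees C. Viability read by CellTiter-Glo luminescence; concentration-effect curves fitted after normalization and correction.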
* hit, by the source's call; i = inactive; ? = inconclusive; nt = not tested or not shown; [ ] = remark or other dose. Calls follow the shape of the dose curve; as a rule, active = well fitted curve in the direction sought with a large enough effect; inconclusive = small, poorly fitted or top-dose-only effect, or another doubt; inactive = no such curve, though single readings can be large; an effect the other way counts as inactive or inconclusive. Potency is read from the fitted curve at half-maximal effect.

SMILES	SW480 rerep	VP16 counter	KB-3-1 tox	RORg inh	MCF10A rerep	KB-V1 MDR tox
O=C(Nc1ccc(Cl)cc1)N(CCCN1CCOCC1)Cc1cccs1	-0.1%	4.4%	i	18.3%	4.6%	i
Cc1ccc(NC(=O)C(=O)NCC(c2ccc3c(c2)OCO3)N2CCN(C)CC2)cc1C (centres undefined)	nt	nt	i	nt	nt	i
Cc1ccc2nc(-c3ccncc3)cc(-c3ccccc3)c2c1	?	-19.4%	i	?	?	i
CN(C)S(=O)(=O)N1CCC(N2CCN(Cc3ccc(F)cc3)C(=O)C2=O)CC1	nt	nt	i	nt	nt	i
Cc1ccc(CSC2=Nc3ccccc3C3=NC(CCC(=O)NCCc4ccccc4)C(=O)N23)cc1 (centres undefined)	nt	nt	i	nt	nt	i
Cc1ccc(NC(=O)CN2CCC(Cc3ccccc3)CC2)cc1S(=O)(=O)N(C)C	11.6µM*	2.8%	i	-12.1%	?	?
CCN1CCN(C(c2ccc(F)cc2)c2c(O)cc(C)n(CCOC)c2=O)CC1 (centres undefined)	nt	nt	i	nt	nt	i
N#CC1=C(N)Oc2n[nH]c(-c3ccccn3)c2C1c1c(F)cccc1Cl (centres undefined)	7.1%	8.91µM*	i	3.16µM*	10.7%	i
CC(=O)NC(c1ccc(C(C)C)cc1)c1c(O)ccc2ccccc12 (centres undefined)	?	nt	i	nt	18.4µM*	i
CCOc1ccccc1CNC(=O)CCn1cccn1	nt	nt	i	nt	nt	i
CCSc1nc2c([nH]c3ccccc32)c(=O)n1-c1ccc(OC)cc1	nt	nt	i	nt	nt	i
N#Cc1c(NC(=O)c2ccc(Cn3cc(Br)cn3)o2)sc2c1CCCCCC2	28.8%	-10.3%[0.365 µM]	?	5.62µM*	?	2.59µM*
COC(=O)N/N=C/c1cn(CCOc2ccccc2OC)c2ccccc12	-22.2%	9.9%	i	29.3%	?	i
CS(=O)(=O)Nc1cccc(-c2nc(NCc3cccs3)c3ccccc3n2)c1	nt	-17.6%	nt	?	nt	nt
CS(=O)(=O)Nc1cccc(-c2ccc3ncnc(NCc4cccnc4)c3c2)c1	nt	1.6%	nt	?	nt	nt
CN(C)c1ccc(CNC(=O)CN2C(=O)C3CCCCN3c3ccc(C(=O)N4CCCC4)cc32)cc1 (centres undefined)	nt	nt	i	nt	nt	i
Cc1cccc(NC(=S)NCc2ccco2)c1C	-3.5%	11.2µM*	i	7.94µM*	0.1%	i
COc1cccc(-c2cc(=O)c3ccc(OC)cc3o2)c1	nt	-0.9%	nt	1.1%	nt	nt
COc1ccccc1-n1c(C)nc2cc(C(=O)NCCN3CCOCC3)ccc21	3.66µM*	-3.6%	i	-5.5%	-9.0%	?
O=C(COc1ccccc1)Nc1nnc(-c2ccc(Cl)cc2)o1	-3.4%	5.62µM*	i	7.08µM*	2.3%	i
Cc1ccc(C(=O)Nc2sc3c(c2C(=O)O)CCCCC3)o1	-3.3%	10.9%	16.4µM*	2.6%	?	?
Cc1cc(Br)ccc1NCc1ccccn1	18.4µM*	3.1%	i	19.3%	18.4µM*	?
COc1cccc(NC(=O)c2csc3c2CCCCC3)c1	nt	nt	i	nt	nt	i
CC(C)C[C@H]1CN([C@@H](CC(C)C)CN2CCCC2CN2C(=S)NC[C@@H]2Cc2ccc(O)cc2)C(=S)N1CC1CCCCC1 (some centres undefined)	3.9%	nt	?	nt	?	20.6µM*
C[C@@H]1O[C@H](C2CCCC2)Cc2[nH]c(=S)[nH]c(=O)c21	nt	nt	16.4µM*	nt	nt	?
SMILES	SW480 rerep	VP16 counter	KB-3-1 tox	RORg inh	MCF10A rerep	KB-V1 MDR tox
Cc1c(Cl)cccc1NC(=S)NCc1ccco1	-7.9%	?	?	5.01µM*	0.4%	?
CNC1=C(N(C(C)=O)c2ccc(Br)cc2)C(=O)c2ccccc2C1=O	8.2µM*	12.6µM*	?	5.62µM*	0.581µM*	?
COc1ccc2sc(-c3ccccc3OC)c(-c3ccc(OC)nc3)c2c1	-3.8%	nt	i	nt	23.1µM*	i
CCN(CC)c1ccc(/C=c2\sc3nc4ccccc4n3c2=O)c(O)c1	14.6µM*	?	?	-2.7%	2.59µM*	i
COc1ccc(Nc2ncnc3scc(-c4ccc(OC)cc4)c23)cc1	14.6µM*	-8.0%	4.11µM*	-12.0%	5.17µM*	3.26µM*
CCCOc1ccc(OC(=O)c2cn(-c3ccc(OC)cc3)c(=O)c3ccccc23)cc1	nt	nt	i	nt	nt	i
Cc1ccc(C)c(NC(=O)CCCN2C(=O)C(c3ccccc3)Oc3cccnc32)c1 (centres undefined)	nt	nt	i	nt	nt	i
O=C(N/N=C/c1ccccn1)c1c[nH]c2ccccc12	-4.9%	0.2%	i	1.3%	1.9%	i
CNC(=O)[C@H](Cc1c[nH]c2ccccc12)NC(=O)[C@@H](CC(=O)NO)CC(C)C	-5.5%	3.7%	nt	5.7%	8.4%	nt
Cc1ccc(OCC(=O)NC(=S)Nc2ccccn2)c(Br)c1	0.1%	11.2µM*	i	10µM*	-0.5%	i
O=S(=O)(c1cccs1)N1CCN(CC(O)COc2cccc(Br)c2)CC1 (centres undefined)	?	8.3%	?	25.2%	14.0%	14.6µM*
CC(/C=N/Nc1nc2ccccc2[nH]1)=C\c1ccccc1	?	7.08µM*	i	6.31µM*	?	i
Cc1cc(C)c2c(N)c(S(=O)(=O)c3ccccc3)sc2n1	2.1%	?	i	1.2%	?	?
S=C(NCc1ccco1)Nc1ccc(Cl)cc1	5.2%	?	i	11.2µM*	-0.4%	i
COC(=O)/C=C1\N/C(=N\c2nc(C)cc(C)n2)N(c2ccc(Cl)cc2)C1=O	4.5%	6.2%	i	-41.2%	-1.4%	i
